Results taken from PubChem BioAssay AID651951 (The Scripps Research Institute Molecular Screening Center, 2012).
Among all 2,400 compounds or so, about 1,100 (46%) were called active. So high a share suggests a set chosen from earlier hits. The list is a sample of the results. Unmarked numbers belong to inactive results.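 The calls were made as follows: active = inhibition above the run cutoff, the mean inhibition of all test compounds plus 3 SD (cut at about 49% in these data); inactive = the rest.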

Target: Trace amine-associated receptor 1 (Homo sapiens) (UniProt Q96RJ0)
Assay: loss of beta-PEA response after agonist pre-exposure – cell-based, fluorescence, tachyphylaxis, counter-screen for TAAR1 agonist project, confirmation (AID 651951);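 also: beta-PEA stimulus applied at its EC80; loss of beta-PEA calcium signal after compound pretreatment read as receptor desensitization; 0% = DMSO with beta-PEA at EC80 and 100% = DMSO alone without agonist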
Settings: CHO RD-HGA16 hTAAR1, Fluo-8 calcium, at 3 µM, hits give high values

Sequence of Trace amine-associated receptor 1 (Homo sapiens) (Q96RJ0 whole entry, looked up): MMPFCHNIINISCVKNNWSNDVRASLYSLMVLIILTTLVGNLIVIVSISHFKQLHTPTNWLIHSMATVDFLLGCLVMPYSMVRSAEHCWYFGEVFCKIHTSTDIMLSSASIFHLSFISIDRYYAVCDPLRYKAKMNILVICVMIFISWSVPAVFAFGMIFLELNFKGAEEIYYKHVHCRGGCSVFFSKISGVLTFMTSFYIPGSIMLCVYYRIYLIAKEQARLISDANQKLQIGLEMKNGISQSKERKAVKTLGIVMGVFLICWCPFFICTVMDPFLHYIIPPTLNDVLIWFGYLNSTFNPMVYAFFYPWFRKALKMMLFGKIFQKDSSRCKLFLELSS

Row | Structure (SMILES) | inhibition
1 | Cc1cccc(N2C(=O)NC(=O)/C(=C\c3cnn(-c4ccccc4)c3)C2=O)c1 | 54.4% (active)
2 | Clc1ccc2nc3c(c(-c4ccccc4)c2c1)CNCC3 | 39.3%
3 | c1ccc(CCNC2CCCCCC2)cc1 | 91% (active)
4 | CC(Cc1ccccc1)NC=O (centres undefined) | 78.2% (active)
5 | CCC(=NCCc1ccccc1)c1c(O)n(C2CCCCC2)c(=O)[nH]c1=O | 55.8% (active)
6 | COc1ccc(Br)cc1CNCCc1cccc(Cl)c1 | 40%
7 | CCCCC(=O)N/N=C/c1c(O)n(CC)c(=S)n(CC)c1=O | 88% (active)
8 | NCC(O)c1ccc(O)cc1 (centres undefined) | 53.1% (active)
9 | O=C1NC(=O)N(Cc2ccco2)C(=O)/C1=C\c1ccc(-c2ccc(F)cc2)o1 | 42.5%
